Measured values taken from PubChem BioAssay (NCI).
Compounds without any hit were thinned out: in the full panel of roughly 83,000, 20% have a hit.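 Compound tested at a single concentration for 48 hours in 96-well plates; a percent growth value below 10 was scored as active.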 Active and inactive are the calls of the source.

What was measured:
Experiment in all cases: NCI-60 one-dose screen, 48 h (100 = growth as untreated, 0 = no growth, -100 = all killed)
Conditions in all cases: 10 µM unless noted
T-47D breast = test system: T-47D breast
MDA-MB-435 melanoma = test system: MDA-MB-435 melanoma
SW-620 colon = test system: SW-620 colon
MCF7 breast = test system: MCF7 breast
HCT-116 colon = test system: HCT-116 colon
HCC-2998 colon = test system: HCC-2998 colon
BT-549 breast = test system: BT-549 breast
KM12 colon = test system: KM12 colon

Measured: growth

O=C(NCCCCCCCNC(=O)OCc1ccc2c(Cl)cc(Cl)c(O)c2n1)OCc1ccc2c(Cl)cc(Cl)c(O)c2n1
active: T-47D breast -62.5% | MDA-MB-435 melanoma -86.4% | SW-620 colon -67.3% | MCF7 breast -30.2% | HCT-116 colon -70% | HCC-2998 colon -75.8%

O=[N+]([O-])c1cccc(/C=C/c2ccc3ccccc3n2)c1
inactive: T-47D breast 79.5% | BT-549 breast 73.7% | MDA-MB-435 melanoma 79.8% | SW-620 colon 85.5% | HCT-116 colon 82.4% | HCC-2998 colon 81% | KM12 colon 82.7%

O=C(N/N=C\c1cc(Cl)ccc1O)N/N=C/c1cc(Cl)ccc1O
inactive: T-47D breast 49.6% | MDA-MB-435 melanoma 47.7% | SW-620 colon 42.3% | MCF7 breast 46.2% | HCT-116 colon 16% | HCC-2998 colon 46.1%

CC(C)C1=NOC(=O)C1=Cc1cn(-c2ccccc2)nc1-c1ccc(Cl)cc1
inactive: T-47D breast 74.6% | BT-549 breast 117% | MDA-MB-435 melanoma 76.4% | SW-620 colon 61.4% | HCT-116 colon 50.4% | HCC-2998 colon 72.5% | KM12 colon 91.7%

O=[N+]([O-])c1cccc(N=NNc2cccc([N+](=O)[O-])c2)c1
inactive: T-47D breast 76.3% | BT-549 breast 101% | SW-620 colon 91.7% | MCF7 breast 65.3% | HCT-116 colon 114% | HCC-2998 colon 104% | KM12 colon 95.2%

Clc1ccc(/C=N/Nc2nc3ccccc3s2)c(Cl)c1
inactive: T-47D breast 74.4% | BT-549 breast 115% | MDA-MB-435 melanoma 91.9% | SW-620 colon 79.3% | HCT-116 colon 80.6% | HCC-2998 colon 101% | KM12 colon 94%

CCN(CC)CCCC(C)Nc1c2ccc(C)cc2nc2ccc(OC)cc12 (stereo unspecified)
inactive: T-47D breast 70.7% | BT-549 breast 73% | MDA-MB-435 melanoma 10.2% | HCC-2998 colon 34.9% | KM12 colon 16.4%
active: SW-620 colon -41.4% | MCF7 breast 4.31%

CC(C)C1=NOC(=O)C1=Cc1cn(-c2ccccc2)nc1-c1cccc([N+](=O)[O-])c1
inactive: T-47D breast 84.5% | BT-549 breast 109% | MDA-MB-435 melanoma 80% | SW-620 colon 57.8% | HCT-116 colon 34.7% | HCC-2998 colon 87.3% | KM12 colon 87%

CCOC(=O)c1cc(C#N)n2ncc3ccccc3c12
inactive: T-47D breast 92.2% | BT-549 breast 91.5% | MDA-MB-435 melanoma 103% | SW-620 colon 98% | MCF7 breast 87.2% | HCC-2998 colon 104% | KM12 colon 102%

CCOC(CNC(=O)c1cccc([N+](=O)[O-])c1)OCC
inactive: T-47D breast 92.1% | BT-549 breast 60.5% | MDA-MB-435 melanoma 103% | SW-620 colon 102% | MCF7 breast 87.2% | KM12 colon 112%

Cc1ccc(S(=O)(=O)Nc2ccccc2)cc1N
inactive: T-47D breast 101% | BT-549 breast 49.5% | MDA-MB-435 melanoma 92.6% | SW-620 colon 99.7% | MCF7 breast 91.8% | KM12 colon 107%

CCn1cc(-c2ccnc(NCCNS(=O)(=O)c3cccc4ccccc34)c2)c(-c2cccc(O)c2)n1
inactive: T-47D breast 85.9% | BT-549 breast 109% | MDA-MB-435 melanoma 96.1% | SW-620 colon 118% | HCT-116 colon 87.3% | HCC-2998 colon 122% | KM12 colon 99.1%

COc1ccc2[nH]c(C(=O)N3CCN(C(=O)OCc4ccc5c(Br)cc(Br)c(O)c5n4)CC3)cc2c1
active: T-47D breast -62.5% | MDA-MB-435 melanoma -86.6% | SW-620 colon -70.3% | MCF7 breast -58.4% | HCT-116 colon -87.1% | HCC-2998 colon -90.7%

Cn1cc(-c2nnc(-c3ccccc3)s2)c2cc(Br)cnc21
inactive: T-47D breast 44% | MDA-MB-435 melanoma 92.6% | SW-620 colon 82.5% | MCF7 breast 40.5% | HCT-116 colon 108% | HCC-2998 colon 101%

O=S(=O)(NCCNc1nccc(-c2c(-c3cccc(F)c3)nc3occn23)n1)c1ccc(C(F)(F)F)cc1
inactive: T-47D breast 61.9% | BT-549 breast 106% | MDA-MB-435 melanoma 76.3% | SW-620 colon 101% | HCT-116 colon 76.5% | HCC-2998 colon 125% | KM12 colon 92%

O=C(O)CC1CCCCC1c1ccccc1 (stereo unspecified)
inactive: T-47D breast 104% | BT-549 breast 96% | MDA-MB-435 melanoma 115% | SW-620 colon 111% | HCT-116 colon 98.4% | HCC-2998 colon 106%

O=C(N/N=C1\c2ccccc2-c2cccc(C(=O)O)c21)c1ccc(O)cc1
inactive: T-47D breast 104% | BT-549 breast 83.7% | MDA-MB-435 melanoma 99.1% | SW-620 colon 84.3% | HCT-116 colon 99.4% | HCC-2998 colon 98.9% | KM12 colon 105%

CCOC(=O)CC(c1ccccc1)C(C#N)c1ccccc1 (stereo unspecified)
inactive: T-47D breast 89.6% | MDA-MB-435 melanoma 96.4% | SW-620 colon 95.3% | MCF7 breast 99.8% | HCT-116 colon 92% | HCC-2998 colon 114%

COc1cc2c(c(Br)c1N)-c1cc(Br)c(N)cc1C2=O
inactive: T-47D breast 18.4% | BT-549 breast 77.9% | SW-620 colon 75.3% | HCT-116 colon 62.9% | HCC-2998 colon 52.1% | KM12 colon 66.6%
active: MCF7 breast 3.68%

NS(=O)(=O)c1ccc(CCN2C(=O)/C(=C\c3ccccc3)C=C2c2ccc(Cl)cc2)cc1
inactive: T-47D breast 88.9% | BT-549 breast 96.4% | MDA-MB-435 melanoma 99.8% | SW-620 colon 99.2% | MCF7 breast 81.2% | HCC-2998 colon 105% | KM12 colon 99%

CC(C)C1=NOC(=O)C1=Cc1cn(-c2ccccc2)nc1-c1ccccc1
inactive: T-47D breast 76.2% | BT-549 breast 114% | MDA-MB-435 melanoma 73.2% | SW-620 colon 60.1% | HCT-116 colon 28.9% | HCC-2998 colon 91.8%

CC(C)C1=NOC(=O)C1=Cc1cn(-c2cccnc2)nc1-c1ccccc1
inactive: T-47D breast 92.6% | BT-549 breast 125% | MDA-MB-435 melanoma 95.1% | SW-620 colon 88.8% | HCC-2998 colon 111% | KM12 colon 102%

Clc1ccccc1/C=N\Nc1ccccn1
inactive: T-47D breast 62.1% | BT-549 breast 114% | SW-620 colon 102% | MCF7 breast 28.4% | HCT-116 colon 107% | HCC-2998 colon 111% | KM12 colon 87.2%

CC(C)c1ccc(/C=N/N=C(N)N)cc1
inactive: T-47D breast 91% | BT-549 breast 86.3% | SW-620 colon 36.2% | HCC-2998 colon 50.9% | KM12 colon 27.7%
active: MDA-MB-435 melanoma -28.7% | MCF7 breast 8.1%

CC(=O)Nc1ccc2nc3ccc(NC(C)=O)cc3[n+](-c3ccccc3)c2c1
inactive: T-47D breast 93.4% | BT-549 breast 101% | MDA-MB-435 melanoma 123% | SW-620 colon 116% | MCF7 breast 73.1% | HCC-2998 colon 108% | KM12 colon 116%

Cc1ccc(S(=O)(=O)NCCCNc2nccc(-c3c(-c4cccc(F)c4)nc4occn34)n2)cc1
inactive: T-47D breast 39.5% | BT-549 breast 92.1% | MDA-MB-435 melanoma 43.4% | SW-620 colon 76.8% | HCT-116 colon 53.6% | HCC-2998 colon 117% | KM12 colon 77.6%

COc1ccc(/C=C(/C(=O)c2ccc(Cl)cc2)C(=O)C(F)(F)F)cc1
inactive: T-47D breast 90.3% | BT-549 breast 111% | SW-620 colon 101% | MCF7 breast 77.2% | HCT-116 colon 101% | HCC-2998 colon 93.4% | KM12 colon 91.6%

CC(C)C1=NOC(=O)C1=Cc1cn(-c2ccccc2)nc1-c1ccc(Br)cc1
inactive: T-47D breast 74.8% | BT-549 breast 119% | MDA-MB-435 melanoma 71.3% | SW-620 colon 57.7% | HCT-116 colon 64.2% | HCC-2998 colon 76.2% | KM12 colon 85.4%

COc1ccc(/C=C2\N=C(Nc3ccccc3)N(NC(=O)c3ccccn3)C2=O)cc1
inactive: T-47D breast 63.6% | BT-549 breast 94.1% | MDA-MB-435 melanoma 98.7% | SW-620 colon 102% | MCF7 breast 87.5% | HCC-2998 colon 105% | KM12 colon 96.1%

CC(C)C1=NOC(=O)C1=Cc1cn(-c2ccco2)nc1-c1ccccc1
inactive: T-47D breast 49% | BT-549 breast 116% | MDA-MB-435 melanoma 91.9% | SW-620 colon 84% | HCT-116 colon 58.2% | HCC-2998 colon 101% | KM12 colon 85.2%

O=S(=O)(NCCCNc1nccc(-c2c(-c3cccc(F)c3)nc3occn23)n1)c1cccc2ccccc12
active: T-47D breast 4.4% | HCC-2998 colon 2.75%
inactive: BT-549 breast 45% | MDA-MB-435 melanoma 15.7% | SW-620 colon 24.2% | HCT-116 colon 23.4% | KM12 colon 15.7%

CCn1cc(-c2ccnc(NCCNS(=O)(=O)c3ccc(Br)cc3)c2)c(-c2cccc(OC)c2)n1
inactive: T-47D breast 16.3% | BT-549 breast 99.7% | MDA-MB-435 melanoma 83.7% | SW-620 colon 81.7% | HCT-116 colon 51.6% | HCC-2998 colon 111% | KM12 colon 82.8%

C=C1C(=O)O[C@H]2[C@H]1CC/C(COC(=O)NCc1ccc(Cn3c(=O)sn(-c4ccc(Cl)cc4)c3=O)cc1)=C\CC[C@@]1(C)O[C@@H]21
active: SW-620 colon 6.67%
inactive: T-47D breast 47.5% | MDA-MB-435 melanoma 82.9% | MCF7 breast 33.1% | HCT-116 colon 22.1% | HCC-2998 colon 107%

CCOC(=O)c1nn(C2CCCCO2)c2ccc(NS(=O)(=O)c3ccc(C)cc3)cc12 (stereo unspecified)
inactive: T-47D breast 80% | MDA-MB-435 melanoma 100% | SW-620 colon 98.1% | MCF7 breast 93.1% | HCT-116 colon 87.8% | HCC-2998 colon 107% | KM12 colon 104%

O=C(CCN1CCCCC1)c1ccc(Cl)cc1
inactive: T-47D breast 92.6% | MDA-MB-435 melanoma 105% | SW-620 colon 103% | MCF7 breast 91.8% | HCT-116 colon 96.7% | HCC-2998 colon 112% | KM12 colon 102%

CCOc1ccc(/C=C(\C#N)c2cc3ccccc3[nH]2)cc1
active: MDA-MB-435 melanoma -28.8%
inactive: T-47D breast 39.7% | SW-620 colon 24.6% | MCF7 breast 24.7% | HCT-116 colon 37.1% | HCC-2998 colon 72.5% | KM12 colon 22.5%
